Here are results for nine compounds from PubChem BioAssay (Tox21).

Inconclusive results are not listed. The source made the active and inactive calls. Unless noted, the call rests on the fitted dose curve; in most records, active means well fitted curve in the direction sought with a large enough effect in the repeat runs; inconclusive means weak or mixed curves; inactive means no such curve, though single readings can be large; an effect the other way counts as inactive or inconclusive.

For test [1], the target named is Aryl hydrocarbon receptor (Homo sapiens) (UniProt P35869). In words: qHTS assay to identify small molecule that activate the aryl hydrocarbon receptor (AhR) signaling pathway (AID 743085). Further: nearly all actives have a fitted effect of over 15% in size. Further: potency means the concentration at half of the fitted maximal effect.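 On activation: HG2L7.5c1 human HepG2 liver cells with stably integrated DRE-driven firefly reporter; series mostly up to about 70 µM.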 An outline of the steps: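 Stably transfected human liver carcinoma cells (HG2L7.5c1; 20 DRE-firefly luciferase) were incubated 5 h, dosed, and kept 24 h at 37C. Agonism was scored from increased luciferase luminescence.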
Chain of Aryl hydrocarbon receptor (Homo sapiens) (P35869 whole entry, looked up): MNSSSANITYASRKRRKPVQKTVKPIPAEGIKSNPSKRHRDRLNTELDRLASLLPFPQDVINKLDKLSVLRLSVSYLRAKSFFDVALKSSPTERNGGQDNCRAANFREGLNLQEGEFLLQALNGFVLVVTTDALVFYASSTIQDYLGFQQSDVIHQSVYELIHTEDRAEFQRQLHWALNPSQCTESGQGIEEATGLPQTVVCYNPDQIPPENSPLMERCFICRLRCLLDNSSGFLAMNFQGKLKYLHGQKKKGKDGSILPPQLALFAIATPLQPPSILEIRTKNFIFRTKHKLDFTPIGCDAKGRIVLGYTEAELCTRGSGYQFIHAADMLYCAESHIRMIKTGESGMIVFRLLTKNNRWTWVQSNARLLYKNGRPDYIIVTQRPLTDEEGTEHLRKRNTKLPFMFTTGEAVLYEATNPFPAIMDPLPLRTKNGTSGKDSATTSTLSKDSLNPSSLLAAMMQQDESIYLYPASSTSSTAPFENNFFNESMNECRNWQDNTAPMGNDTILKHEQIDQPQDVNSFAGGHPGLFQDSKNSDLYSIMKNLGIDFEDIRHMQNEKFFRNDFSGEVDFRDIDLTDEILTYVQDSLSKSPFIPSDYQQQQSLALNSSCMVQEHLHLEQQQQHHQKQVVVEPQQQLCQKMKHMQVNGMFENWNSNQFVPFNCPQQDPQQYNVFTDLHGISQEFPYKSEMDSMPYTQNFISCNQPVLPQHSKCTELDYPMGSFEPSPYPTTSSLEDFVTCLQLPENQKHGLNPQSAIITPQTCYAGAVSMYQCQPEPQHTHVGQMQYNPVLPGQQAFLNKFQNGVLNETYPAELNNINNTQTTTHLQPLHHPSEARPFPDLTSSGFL
In general terms: In qHTS, concentration-response curves come from the screen itself.

Test [2] in a line: qHTS assay to identify small molecule that activate the aryl hydrocarbon receptor (AhR) signaling pathway - cell viability counter screen (AID 743086).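 Further: HepG2 liver cells carrying the AhR DRE luciferase reporter; series mostly up to about 70 µM; nearly all actives have a fitted effect of over 45% in size.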 In a few lines: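 HepG2-AhR-luc (HG2L7.5c1) cells, 4000/well, were preincubated 5 h at 37C, exposed to compound in qHTS format for 24 hr at 37C, then given CellTiter-Fluor for 30 min; viability was read as fluorescence in the reporter wells.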

In test [3] the target is Peroxisome proliferator-activated receptor gamma (Homo sapiens) (UniProt P37231). The test can be described thus: qHTS assay to identify small molecule agonists of the peroxisome proliferator-activated receptor gamma (PPARg) signaling pathway (AID 743094; active means well fitted activation curve with a large enough effect in the signal ratio in the repeat runs, not every such curve was filed as active; the % refers to the signal ratio). An outline of the steps:
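GeneBLAzer PPARg UAS-bla HEK293H cells carrying a stably integrated beta-lactamase reporter were pre-incubated 5 h at 37C, then exposed to compounds in DMSO for 17 h at 37C; LiveBLAzer B/G FRET substrate was added for 1 h at room temperature and fluorescence read.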

Test [4] has the same target. The test can be described thus: qHTS assay to identify small molecule antagonists of the peroxisome proliferator-activated receptor gamma (PPARg) signaling pathway (AID 743191; calls by dose curve; further: series mostly up to about 63 µM; nearly all actives have a fitted effect of over 30% in size). An outline of the steps: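 GeneBLAzer PPARg UAS-bla HEK293H cells carrying a UAS-driven beta-lactamase reporter were plated at 3000 cells/well, preincubated 5 h at 37C, then given compound for 17 h at 37C; LiveBLAzer B/G FRET substrate was read after 1 h at room temperature.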

Test [5] is described as follows: qHTS assay to identify small molecule antagonists of the peroxisome proliferator-activated receptor gamma (PPARg) signaling pathway - cell viability counter screen (AID 743194). Further: nearly all actives have a fitted effect of over 55% in size. Particulars: Potency: co-treated with 50 nM rosiglitazone. In a few lines:
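PPARg-UAS-bla HEK293H cells were plated, rested 5 h at 37 C, then treated with compounds plus rosiglitazone (50 nM final) for 17 h at 37 C; viability was then read by CellTiter-Glo luminescence after 30 min at room temperature.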

Test [6] is described as follows: qHTS assay for small molecule agonists of the antioxidant response element (ARE) signaling pathway (AID 743202; active means well fitted activation curve with a large enough effect in the signal ratio in the repeat runs, not every such curve was filed as active; the % refers to the signal ratio). An outline of the steps: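 Compounds delivered in DMSO to ARE-bla HepG2 cells (2,000 cells/well, pre-incubated 5 h) and left 16 h at 37 C. LiveBLAzer B/G FRET substrate then added for 2 h at RT before fluorescence reading.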
Test [7] is described as follows: qHTS assay for small molecule agonists of the antioxidant response element (ARE) signaling pathway - cell viability counter screen (AID 743203; calls by dose curve; further: nearly all actives have a fitted effect of over 55% in size). In a few lines:
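CellSensor ARE-bla HepG2 cells, 2,000 per well, rested 5 hrs at 37C/5% CO2, then exposed to compound in DMSO for 16 hrs; viability read as CellTiter-Glo luminescence after 30 min at room temperature, in the reporter wells.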

Test [8] is described as follows: qHTS assay for small molecule activators of the heat shock response signaling pathway - cell viability counter screen (AID 743209). Further: nearly all actives have a fitted effect of over 50% in size. An outline of the steps:
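CellSensor HSE-bla HeLa cells, plated overnight at 37 C/5% CO2, were exposed to compounds in DMSO for 5 h at 37 C. Viability was then read in the same wells by CellTiter-Glo luminescence after 30 min at room temperature.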

Test [9] in a line: qHTS assay for small molecule activators of the heat shock response signaling pathway (AID 743210; active means well fitted activation curve with a large enough effect in the signal ratio in the repeat runs, with a control signal flat, not every such curve was filed as active; the % refers to the signal ratio;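 further: HeLa cells with beta-lactamase reporter driven by heat shock elements; series mostly up to about 63 µM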). In a few lines:
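Reporter gene assay: HeLa cells stably bearing an HSE-bla construct, compound treatment 5 h at 37 C, LiveBLAzer substrate 2.5 h at RT, fluorescence intensity.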

Test [10] can be described thus: qHTS assay to identify small molecule agonists of the peroxisome proliferator-activated receptor delta (PPARd) signaling pathway - cell viability counter screen (AID 743211). Further: nearly all actives have a fitted effect of over 55% in size. An outline of the steps: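 In the same wells used for beta-lactamase reporter measurement, cytotoxicity is scored by CellTiter-Glo. HEK293H PPARd-bla cells receive compound for 17 h at 37C following a 5 h settling period.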

Test [11] deals with Peroxisome proliferator-activated receptor delta (Homo sapiens) (UniProt Q03181). The test can be described thus: qHTS assay to identify small molecule agonists of the peroxisome proliferator-activated receptor delta (PPARd) signaling pathway (AID 743212; calls by dose curve). An outline of the steps:
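A PPARd-bla HEK293H line with beta-lactamase under an Upstream Activator Sequence is treated with compounds at 37 C. Substrate loading for 2 h at room temperature precedes the fluorescence measurement.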

Test [12] can be described thus: qHTS assay to identify small molecule antagonists of the peroxisome proliferator-activated receptor delta (PPARd) signaling pathway - cell viability counter screen (AID 743213). Further: nearly all actives have a fitted effect of over 50% in size. In a few lines: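 Same-well viability: cells pre-incubated 5 h, dosed with compound plus 300 nM L165041, kept 17 h at 37 C, FRET substrate 2 h RT, then CellTiter-Glo 30 min RT and luminescence.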

The target in test [13] is Peroxisome proliferator-activated receptor delta (Homo sapiens) (UniProt Q03181). In words: qHTS assay to identify small molecule antagonists of the peroxisome proliferator-activated receptor delta (PPARd) signaling pathway (AID 743215; active means well fitted inhibition curve with a large enough effect in the signal ratio in the repeat runs, not every such curve was filed as active; the % refers to the signal ratio;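 further: cells stimulated with agonist L165041 at 300 nM final during compound exposure; series mostly up to about 62 µM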). An outline of the steps:
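PPARd UAS-bla HEK293H cells were pre-incubated 5 h at 37 C, then given test compounds in DMSO plus agonist L165041 (300 nM final). After 17 h at 37 C, beta-lactamase FRET substrate was added; fluorescence read after 2 h at room temperature.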

A short description of test [14]: qHTS assay to identify small molecule agonists of the farnesoid-X-receptor (FXR) signaling pathway - cell viability counter screen (AID 743218). Further: nearly all actives have a fitted effect of over 45% in size. An outline of the steps: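 FXR-UAS-bla HEK 293T cells, plated 5 h at 37 C, were exposed to compounds for 16 h at 37 C. CellTiter-Glo was then added to the same wells as the bla readout; luminescence read after 30 min at room temperature.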

A short description of test [15]: qHTS assay to identify small molecule antagonists of the farnesoid-X-receptor (FXR) signaling pathway - cell viability counter screen (AID 743221; active means well fitted cell-killing curve with a large enough effect in the repeat runs, not every such curve was filed as active; further: nearly all actives have a fitted effect of over 50% in size). In a few lines: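 Here viability was scored by luminescence after CellTiter-Glo addition to wells already read for beta-lactamase. Prior treatment: compound plus CDCA (50 uM final), 16 h, 37 C, HEK 293T FXR-bla cells.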

Test [16] has as its target Vitamin D3 receptor (Homo sapiens) (UniProt P11473). The test can be described thus: qHTS assay to identify small molecule agonists of the vitamin D receptor (VDR) signaling pathway (AID 743222; calls by dose curve). In a few lines: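 VDR-bla cells were plated 4 h at 37C/5% CO2, then exposed to compounds in DMSO for 16 h. After LiveBLAzer B/G FRET substrate addition and 2 h at room temperature, beta-lactamase reporter fluorescence was read.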

Test [17] shares this target. The test can be described thus: qHTS assay to identify small molecule antagonists of the vitamin D receptor (VDR) signaling pathway (AID 743223; active means well fitted inhibition curve with a large enough effect in the signal ratio in the repeat runs, not every such curve was filed as active; the % refers to the signal ratio). In a few lines: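 Inhibition of agonist-driven VDR signalling is scored in VDR-bla cells: 3 nM final 1alpha,25-dihydroxyvitamin D3 plus compound, 16 h at 37C, then beta-lactamase detection by FRET substrate fluorescence after 2 h.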

A short description of test [18]: qHTS assay to identify small molecule agonists of the vitamin D receptor (VDR) signaling pathway - cell viability counter screen (AID 743224). Further: series mostly up to about 63 µM; nearly all actives have a fitted effect of over 50% in size. In a few lines:
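VDR-bla cells were preincubated 4 h at 37C/5% CO2, then exposed to compounds for 16 h. After the 2 h room-temperature bla FRET read, CellTiter-Glo was added to the same wells and luminescence read after 30 min.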

For test [19], the target named is Bile acid receptor (Homo sapiens) (UniProt Q96RI1). The test can be described thus: qHTS assay to identify small molecule antagonists of the farnesoid-X-receptor (FXR) signaling pathway (AID 743217; active means well fitted inhibition curve with a large enough effect in the signal ratio in the repeat runs, not every such curve was filed as active; the % refers to the signal ratio). An outline of the steps:
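FXR-UAS-bla HEK 293T cells pre-incubated 5 h at 37 °C, then exposed to compounds with chenodeoxycholic acid (50 uM final) for 16 h at 37 °C. Beta-lactamase reporter read by LiveBLAzer B/G FRET substrate fluorescence after 2 h at room temperature.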

Test [20] shares this target. In words: qHTS assay to identify small molecule agonists of the farnesoid-X-receptor (FXR) signaling pathway (AID 743220; active means well fitted activation curve with a large enough effect in the signal ratio in the repeat runs, not every such curve was filed as active; the % refers to the signal ratio). In a few lines: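 Beta-lactamase reporter under UAS control in GeneBLAzer FXR HEK 293T cells (5000/well) measured with LiveBLAzer FRET substrate after 2 h at room temperature. Compound exposure lasted 16 h at 37C.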

Chain of Vitamin D3 receptor (Homo sapiens) (P11473 whole entry, looked up): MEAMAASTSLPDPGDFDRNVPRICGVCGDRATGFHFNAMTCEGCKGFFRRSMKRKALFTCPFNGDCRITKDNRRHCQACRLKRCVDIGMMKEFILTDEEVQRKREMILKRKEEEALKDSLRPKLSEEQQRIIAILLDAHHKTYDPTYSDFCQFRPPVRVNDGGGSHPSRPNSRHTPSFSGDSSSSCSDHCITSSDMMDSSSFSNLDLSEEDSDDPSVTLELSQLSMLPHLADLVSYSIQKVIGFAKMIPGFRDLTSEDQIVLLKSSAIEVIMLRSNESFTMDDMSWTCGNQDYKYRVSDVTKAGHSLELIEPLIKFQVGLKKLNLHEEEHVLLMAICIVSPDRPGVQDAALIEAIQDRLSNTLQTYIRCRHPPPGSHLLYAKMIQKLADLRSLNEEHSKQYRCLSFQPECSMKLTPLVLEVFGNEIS
Chain of Peroxisome proliferator-activated receptor delta (Homo sapiens) (Q03181 whole entry, looked up): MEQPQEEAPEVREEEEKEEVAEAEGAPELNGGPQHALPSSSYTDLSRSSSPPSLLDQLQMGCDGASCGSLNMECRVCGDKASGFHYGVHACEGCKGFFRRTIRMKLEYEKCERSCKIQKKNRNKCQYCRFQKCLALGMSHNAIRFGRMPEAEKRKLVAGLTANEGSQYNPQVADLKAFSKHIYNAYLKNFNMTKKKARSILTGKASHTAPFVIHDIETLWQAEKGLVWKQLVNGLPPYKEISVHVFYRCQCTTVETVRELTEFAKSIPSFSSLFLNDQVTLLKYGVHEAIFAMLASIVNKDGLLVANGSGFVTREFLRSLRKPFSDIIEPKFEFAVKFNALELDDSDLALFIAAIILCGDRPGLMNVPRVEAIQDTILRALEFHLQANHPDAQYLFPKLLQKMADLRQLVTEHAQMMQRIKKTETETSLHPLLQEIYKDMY
Chain of Bile acid receptor (Homo sapiens) (Q96RI1 whole entry, looked up): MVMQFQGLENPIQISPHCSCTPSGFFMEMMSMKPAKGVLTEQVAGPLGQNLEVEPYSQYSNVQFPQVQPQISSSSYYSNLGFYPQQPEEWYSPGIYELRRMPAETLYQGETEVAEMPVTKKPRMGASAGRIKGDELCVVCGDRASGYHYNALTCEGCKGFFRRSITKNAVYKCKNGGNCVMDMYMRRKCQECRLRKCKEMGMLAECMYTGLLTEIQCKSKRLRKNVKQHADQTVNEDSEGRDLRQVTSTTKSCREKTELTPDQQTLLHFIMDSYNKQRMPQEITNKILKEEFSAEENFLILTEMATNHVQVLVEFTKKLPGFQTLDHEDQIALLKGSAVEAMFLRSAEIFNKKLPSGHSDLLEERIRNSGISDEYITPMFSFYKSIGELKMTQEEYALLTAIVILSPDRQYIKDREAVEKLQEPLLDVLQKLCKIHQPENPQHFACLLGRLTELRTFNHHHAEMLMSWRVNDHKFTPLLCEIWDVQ
Chain of Peroxisome proliferator-activated receptor gamma (Homo sapiens) (P37231 whole entry, looked up): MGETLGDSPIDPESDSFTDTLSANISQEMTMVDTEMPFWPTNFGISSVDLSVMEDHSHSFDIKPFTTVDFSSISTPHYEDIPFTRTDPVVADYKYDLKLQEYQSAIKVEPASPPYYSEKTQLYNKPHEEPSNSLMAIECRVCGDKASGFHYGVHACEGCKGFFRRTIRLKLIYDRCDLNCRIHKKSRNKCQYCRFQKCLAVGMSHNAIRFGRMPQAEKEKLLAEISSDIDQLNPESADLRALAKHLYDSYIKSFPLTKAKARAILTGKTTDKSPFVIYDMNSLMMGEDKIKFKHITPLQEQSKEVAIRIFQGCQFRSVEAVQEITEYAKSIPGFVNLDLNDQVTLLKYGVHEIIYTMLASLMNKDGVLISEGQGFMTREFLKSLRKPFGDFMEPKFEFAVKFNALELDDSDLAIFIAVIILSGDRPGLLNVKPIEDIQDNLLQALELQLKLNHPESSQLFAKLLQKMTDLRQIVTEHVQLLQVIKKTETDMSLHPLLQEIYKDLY

In the case of `C=C(C)[C@H]1CN[C@H](C(=O)O)[C@H]1CC(=O)O`, the Potency entry in [1], in [2], in test [4], in test [5], in [6] and in test [7] was “inactive” throughout. The Potency result in test [8], in [9], in test [10], in [12], in [13] and in test [14] was “inactive” each time. Further, the Potency entry in test [15] and in [18] was “inactive” each time. In addition, the compound was called inactive in test [3], in test [11], in test [16] and in [17].

`NC(=O)OCCCc1ccccc1`: the Potency result in test [1], in [2], in test [4], in test [5], in [6] and in test [7] was “inactive” throughout. In addition, the Potency result in [8], in [9], in test [10], in [12], in [14] and in [15] was “inactive” in each case. Besides, the Potency result in test [18] is “inactive”. For the same compound, the result in test [3] was inactive.

With `ClC(Cl)(Cl)Cl`, the Potency entry in test [1], in [2], in [4], in test [5], in test [6] and in test [7] was “inactive” throughout. Also, the Potency result in test [8], in test [10], in [12], in test [14], in test [15] and in test [18] was “inactive” throughout. Besides, the outcome in [3], in test [11], in [19], in test [20], in test [16] and in test [17] was inactive.

With `ClCCCCl`, the Potency entry in test [1], in [2], in [4], in test [5], in test [6] and in test [7] was “inactive” each time. Also, the Potency result in test [8], in test [9], in test [10], in test [14], in test [15] and in [18] was “inactive” each time. Also, the compound was called inactive in test [3], in test [11], in test [19], in [20], in test [16] and in test [17].

On to `BrCCc1ccccc1`, for which the Potency entry in test [1], in test [2], in [4], in [5], in test [6] and in test [7] was “inactive” throughout. In addition, the Potency entry in [8], in test [9], in test [10], in test [12], in [14] and in test [15] was “inactive” each time. In [18], the Potency entry was “inactive”. Moreover, the result in [3] and in test [11] was inactive.

On to `CC(C)(C)C(=O)Cl`, for which the Potency entry in test [1], in test [2], in [4], in [5], in [6] and in test [7] was “inactive” in each case. For the same compound, the Potency result in test [8], in test [9], in [10], in [12], in [13] and in test [14] was “inactive” throughout. Also, the Potency entry in test [15] and in test [18] was “inactive” in each case. In addition, the outcome in test [3], in [11], in [19] and in [20] was inactive.

With `OCC(Cl)CCl` (stereo not given), the Potency result in test [1], in test [2], in test [4], in test [5], in test [6] and in test [7] was “inactive” throughout. The Potency entry in [9], in test [10], in test [12], in test [13], in test [14] and in test [15] was “inactive” throughout. Further, the compound was called inactive in [3], in [11], in test [16] and in [17].

Consider `CCNP(=S)(OC)O/C(C)=C/C(=O)OC(C)C` (stereo not given), for which the Potency in test [1] was 4.86 µM (active). Moreover, the Potency entry in test [2], in [4], in [5], in test [6], in test [7] and in test [8] was “inactive” in each case. Moreover, the Potency entry in test [9], in [10], in [12], in test [14] and in test [15] was “inactive” each time. Moreover, the result in [3], in [16] and in test [17] was inactive.

For `COc1ccc(C=O)cc1O`, the Potency result in test [1], in test [2], in test [4], in test [5], in [6] and in test [7] was “inactive” each time. Also, the Potency result in test [8], in test [9], in test [10], in [12], in test [13] and in [14] was “inactive” throughout. Also, the Potency entry in test [15] and in [18] was “inactive” each time. In addition, the outcome in [3], in test [11], in test [19] and in [20] was inactive.
